PKA-R2B act: PKA-R2B complex activation. PKA-R2B holoenzyme dissociation, Cy5-IP20 fluorescence polarization; R2B truncated from residue 108, S112A mutant; 0% DMSO only, 100% 113 µM cGMP. activation, % at 11.4 µM. AID 504700. hit rate 0.079% among 340,000;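 active means activation above a cutoff set at the mean over all compounds plus 3 SD, cut at about 18% in these data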;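 further: higher means more holoenzyme dissociation and a rise in polarization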
CendR NRP1 mod: modulators of CendR peptide binding to human neuropilin-1; hit rate 0.85% among 360,000; AID 602438; FAM-RPARPAR peptide binding to NRP-1, fluorescence polarization; inhibition, % at 25 µM; O14786;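 active means inhibition or corrected inhibition above about 18%, plus a signal ratio from 0.5 to 1.5, limit read from the data, passing the limit was not always enough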
VLA-4 inh: inhibition in a human VLA-4 binding assay | AID 2557 | P13612 | hit rate 0.2% among 330,000 | inhibition, % (about 7 µM as worked out from the volumes in the protocol) | VLA-4 expressing cells, ligand binding flow cytometry; in the data active means inhibition above about 50%
ATG4B inhibitor: blocks human ATG4B protease cleavage of LC3 substrate. inhibition, % at 8.33 µM. ATG4B cleavage of LC3-PLA2, NBD-HPC fluorescence, 1 h. AID 504462. hit rate 0.51% among 340,000; in the data active means inhibition above about 40%
PKA-R1A act: activators of PKA-R1A complex; activation, % at 11.4 µM; hit rate 0.083% among 340,000; P00514+P68181; AID 504707; PKA-R1A dissociation, Cy5-IP20 fluorescence polarization; scaled: DMSO 0%, 113 µM cGMP 100%;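 active means percent activation above the mean of all tested compounds plus 3 SD, cut at about 19% in these data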;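 further: higher means more PKAc released from R1A so a rise in polarization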
R1A FP artifact: counter-screen for PKA-R1A activators: fluorescence polarization artifacts; shares compounds with PKA-R1A act; Cy5-IP20 peptide alone, fluorescence polarization artifact counterscreen; activation, % at 11.4 µM; hit rate 7% among 280;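 active means mean activation over triplicate runs exceeds the adjusted cutoff derived for the parent primary screen, cut at about 19% in these data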;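 further: no PKA protein present so any polarization rise reflects compound interference; higher means stronger polarization artifact and likely false positive in parent screen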
PKA-R1A act conf: confirmation of PKA-R1A complex activators; Cy5-IP20 fluorescence polarization, PKA-R1A holoenzyme dissociation; shares compounds with PKA-R1A act; hit rate 9% among 280; AID 504800; activation, % at 11.4 µM;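 active means mean activation over replicate wells exceeds the adjusted hit threshold taken from the earlier primary screen, cut at about 20% in these data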
Numbers stand for hits; i = inactive; nt = no result shown. Only some compounds are listed: those with a hit (about 1.6% of all), similar ones and a draw of the others.

SMILES	PKA-R2B act	CendR NRP1 mod	VLA-4 inh	ATG4B inhibitor	PKA-R1A act	R1A FP artifact	PKA-R1A act conf
O=C(c1cccc(F)c1)N1CCN(C(=O)C(c2ccccc2)c2ccccc2)CC1	i	i	i	i	i	nt	nt
CCOC(=O)c1c(NC(=O)CCC(=O)O)sc2c1CCCCC2	i	i	i	i	20	i	i
COc1ccc(CC(=O)OCCc2cc3cc(OC)c(OC)cc3c(=O)o2)cc1	i	i	i	i	i	nt	nt
COc1cccc(N2CC(C(=O)Nc3nnc(SCC(=O)Nc4ccc(NC(C)=O)cc4)s3)CC2=O)c1 (stereo not drawn)	i	i	i	i	i	nt	nt
Cc1nn2c(NCC(C)C)c3c(nc2c1-c1ccccc1)CCC3	i	i	i	i	20	i	i
Cc1ccc(S(=O)(=O)NC2CC(C)(C)NC(C)(C)C2)cc1C	i	i	i	i	19	i	i
COc1ccc(/C=C2\SC(=O)N(CC(=O)Nc3ccc(O)cc3)C2=O)cc1OC	i	i	i	i	23	i	23
O=C(N/N=C/c1ccncc1)c1cccs1	i	i	i	i	i	nt	nt
O=C(NCc1ccccc1)c1cccc(NC(=O)c2ccco2)c1	i	i	i	i	22	i	i
C/C(CC(=O)Nc1ccc2ccccc2c1)=N\NC(=O)c1cnccn1	i	i	i	i	i	nt	nt
COc1ccc(OC)c(C2C(C(=O)c3ccco3)=C(O)C(=O)N2CCN2CCOCC2)c1 (stereo not drawn)	i	i	i	nt	19	i	i
Cn1c(SCC(=O)Nc2nnc(-c3ccccc3)o2)nnc1C1CC1	i	i	i	i	19	i	i
Cc1cc(C)n2nc(SCC(=O)c3ccc[nH]3)nc2n1	i	i	i	i	22	i	i
COc1cc(/C=N/NC(=O)c2ccc(O)cc2)ccc1Oc1ccc([N+](=O)[O-])cn1	i	i	i	i	i	nt	nt
CCOc1ccccc1C1NC(=O)c2ccccc2N1 (stereo not drawn)	i	i	nt	i	i	nt	nt
CC1C(=O)N(Cc2cn(CCC3OCCO3)nn2)CCS(=O)(=O)N1Cc1ccc(-c2ccncc2)cc1 (stereo not drawn)	i	i	nt	nt	i	nt	nt
COC(=O)N/N=C/c1cn(Cc2ccccc2Cl)c2ccccc12	i	i	i	i	i	nt	nt
CC(C)CC1Nc2ncnc(N3CCN(c4ccccn4)CC3)c2N(Cc2ccccc2)C1=O (stereo not drawn)	i	i	i	i	i	nt	nt
O=C(COC(=O)c1ccc2c(c1)OCO2)NCc1ccc2c(c1)OCO2	i	i	i	i	i	nt	nt
O=C(/C=C/c1ccco1)NCC1COc2ccccc2O1 (stereo not drawn)	i	i	i	i	19	i	i
COc1cc(OCc2ccccc2)c(C(=O)/C=C/c2ccc3c(c2)OCO3)c(OC)c1OC	i	i	i	i	i	nt	nt
C[C@@H]1CCCCO[C@H](CN(C)C(=O)c2ccccc2)[C@@H](C)CN([C@H](C)CO)C(=O)c2cc(NC(=O)c3ccncc3)ccc2O1	i	i	nt	nt	i	nt	nt
O=C(Nc1cccc(S(=O)(=O)N2CCCCCC2)c1)C1CCN(C(=O)c2ccc(Cl)cc2)CC1	i	i	i	i	i	nt	nt
CCOc1ccc(N=Cc2ccc([N+](=O)[O-])cc2)c(O)c1	i	i	nt	nt	21	i	i
CC(OC(=O)CCOc1ccccc1)C(=O)Nc1ccc(Cl)cn1 (stereo not drawn)	i	i	i	i	22	i	i
SMILES	PKA-R2B act	CendR NRP1 mod	VLA-4 inh	ATG4B inhibitor	PKA-R1A act	R1A FP artifact	PKA-R1A act conf
COc1ccc(-c2[nH]n(-c3ccc([N+](=O)[O-])cc3)c(=O)c2C=NCC2CCCO2)cc1 (stereo not drawn)	i	i	i	i	20	i	i
O=C(COC(=O)CSc1ccc([N+](=O)[O-])cc1)NC1CCCCCCC1	i	i	i	i	i	nt	nt
Cc1c(C)n(C)c2ccc(C(=O)NCCN3CCOCC3)cc12	i	i	i	i	i	nt	nt
O=C(CSCc1ccccc1)N1CCN(c2ccccc2)CC1	i	i	i	i	19	i	i
CC(=O)Nc1cccc(-c2csc(C(O)c3cccc(Cl)c3)n2)c1 (stereo not drawn)	nt	i	nt	nt	nt	nt	nt
COc1ccc(C)cc1NC(=O)CSc1nnc(CC(=O)Nc2cccc(C(F)(F)F)c2)n1C	i	i	i	i	23	i	i
CC(NC(=O)CSc1nc2c(c(C(F)(F)F)n1)CCc1ccccc1-2)c1ccccc1 (stereo not drawn)	i	28	i	i	19	i	i
O=C(Cc1cccc(NC(=O)C2CCCN(C(=O)C3CC3)C2)c1)Nc1ccc(C(=O)N2CCOCC2)cc1 (stereo not drawn)	i	i	nt	i	i	nt	nt
O=C(N1CCOCC1)C12CCC3CC(CC(C3)C1)C2	i	i	i	i	i	nt	nt
CCCCNC(=O)CCn1c(=O)c2ccccc2n(Cc2ccc(F)cc2)c1=O	i	i	i	i	22	i	i
CC(C)(C)C(=O)NCc1ccc(C(=O)CSc2nnc(C3CC3)n2C2CC2)s1	i	i	i	i	20	i	i
C=CCOCCN1C(=O)C2C(c3ccccc3)C=CC(c3ccccc3)C2C1=O (stereo not drawn)	i	i	i	i	i	nt	nt
O=C(COC(=O)/C=C/c1cccc(C(F)(F)F)c1)NCc1cccs1	i	i	i	i	i	nt	nt
O=C(N/N=C\c1ccc(Cl)s1)c1cccs1	i	i	i	i	20	i	i
CSc1nc(C)cc(/C=C\c2ccccc2)c1C#N	i	i	i	i	20	i	i
NC(=O)CSc1nc2ccccc2n1Cc1ccccc1	i	i	i	i	21	i	i
Cc1ccn(CCC(=O)N2CCCC(N3CCN(c4ccccc4C)CC3)C2)n1 (stereo not drawn)	i	i	nt	nt	i	nt	nt
CCCC(=O)Nc1nnc(SCC(=O)N2CCCCC2)s1	i	i	i	i	19	i	i
O=C(Cn1nnc2c(cnn2-c2ccccc2)c1=O)N1CCN(c2ccccc2F)CC1	i	i	i	i	19	i	i
Cc1coc2c(C)c3oc(=O)c(CCC(=O)NCc4ccccn4)c(C)c3cc12	i	i	i	i	20	i	i
Cc1oc2cc3oc(=O)c(CCC(=O)N[C@H](C(=O)O)C(C)C)c(C)c3cc2c1C	i	i	i	i	i	nt	nt
